From PubChem BioAssay AID696 (Sanford-Burnham Center for Chemical Genomics, 2007)
The whole screen tested about 96,000 compounds, of which about 1,200 (1.2%) were called active. The list comes from a sample in which actives are over-represented; it also holds similar structures and randomly drawn compounds. Values without a mark were called inactive. Rule as the data show it: active = activation fold above about 2; inactive = the rest.

Biological target: Alkaline phosphatase, placental type (Homo sapiens) (UniProt P05187)
Test: activation of human placental alkaline phosphatase – biochemical, luminescence, HTS (AID 696)
Settings: purified PLAP enzyme, luminescent substrate read-out; at 20 µM; stronger effect = higher value

Chain of Alkaline phosphatase, placental type (Homo sapiens) (P05187 whole entry, looked up): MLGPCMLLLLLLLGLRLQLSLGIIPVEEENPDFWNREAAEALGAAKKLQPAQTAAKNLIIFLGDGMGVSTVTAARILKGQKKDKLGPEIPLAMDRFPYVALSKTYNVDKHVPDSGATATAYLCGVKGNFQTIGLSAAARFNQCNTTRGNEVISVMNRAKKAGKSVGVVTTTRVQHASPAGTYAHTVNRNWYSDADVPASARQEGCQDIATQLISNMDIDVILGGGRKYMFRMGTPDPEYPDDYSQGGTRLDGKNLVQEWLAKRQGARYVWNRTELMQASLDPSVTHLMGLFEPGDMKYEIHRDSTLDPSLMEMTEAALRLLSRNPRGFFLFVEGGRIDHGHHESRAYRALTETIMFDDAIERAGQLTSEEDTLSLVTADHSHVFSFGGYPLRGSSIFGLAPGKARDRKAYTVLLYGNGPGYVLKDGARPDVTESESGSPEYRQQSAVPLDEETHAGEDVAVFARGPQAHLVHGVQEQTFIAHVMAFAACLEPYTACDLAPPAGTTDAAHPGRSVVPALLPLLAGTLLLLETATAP

SMILES	activation fold
Cc1ccc(NC(=S)NC(NC(=O)Cc2cccc3ccccc23)C(Cl)(Cl)Cl)cc1 (configuration not stated)	0.6
COC(=O)C(C)n1cnc2c(nnn2-c2cccc(Cl)c2)c1=O (configuration not stated)	0.9
Cc1ccc(C(c2sc3nc(C)nn3c2O)N2CCN(c3ccc(F)cc3)CC2)cc1 (configuration not stated)	1.7
O=C(CCCC(=O)N(CC(=O)NC1CCCC1)Cc1ccccc1Cl)Nc1ccccn1	2 (active)
CCOC(=O)N1CCN(C(c2cccnc2)c2ccc3cccnc3c2O)CC1 (configuration not stated)	2.2 (active)
O=C(Nc1ccc2c(c1)OCCO2)c1ccc(Cl)c(S(=O)(=O)N2CCCCC2)c1	1.7
CN(C)Cc1ccccc1C1(O)c2ccccc2CSc2ccccc21 (configuration not stated)	1.1
CCOc1ccccc1Oc1cn[nH]c1-c1ccc(OC)cc1O	2.8 (active)
CCCN1CCN(CCCNC(=O)CN2C(=O)COc3ccccc32)CC1	1.2
c1ccc(CCc2nc(-c3ccncc3)no2)cc1	0.9
Cc1cccc(N2CCN(S(=O)(=O)c3ccc4[nH]c(=O)c(=O)[nH]c4c3)CC2C)c1 (configuration not stated)	2.2 (active)
CCC(O)CNc1nc(-n2nc(C)cc2C)nc2sc3c(c12)CC(C)(C)OC3 (configuration not stated)	1
COc1ccc(C2CC(=O)n3c(nc4ccccc43)S2)cc1OC (configuration not stated)	1.1
CCCc1nnc(NC(=O)c2cccs2)s1	0.9
Cc1ccc(-n2nc(N)c3c(=O)oc(N(C)C)nc32)cc1	1.1
CCCCCCNCCn1cnc2c(N)ncnc21	0.9
CC1=NN(C(=O)c2ccccc2Br)C(O)(c2cccnc2)C1 (configuration not stated)	1.4
CSc1nc(-c2ccco2)nn1C(=O)CCc1ccccc1	1.1
COC(=O)CSc1snnc1-c1ccc(Cl)c(Cl)c1	1
CCN(CC)S(=O)(=O)c1ccc2nc(COC(=O)c3n[nH]c4ccccc34)[nH]c2c1	1.8
O=C(CSc1ncn[nH]1)Nc1ccnc2ccccc12	1.9
Cc1cc([N+](=O)[O-])ccc1NCc1cccc([N+](=O)[O-])c1	1
O=C(Nc1ncccn1)c1cccs1	0.9
O=C(OCC(=O)c1cccs1)C1=COCCO1	0.9
Cc1ccc(NC(=O)N2CCC(O)(c3cccnc3)CC2)cc1	0.9
COc1cc(NS(=O)(=O)c2ccc(N=Cc3c(C)[nH]n(-c4ccccc4)c3=O)cc2)nc(OC)n1	1.5
C=CCN(C(=O)Cn1ncc2c1-c1cc(C)ccc1OC2)c1ccccc1	1.2
